Laboratory results from PubChem BioAssay (NCATS).
Inconclusive results are not listed. Entries that show only a call come without a potency. Values without a mark were called inactive. The source made the active and inactive calls. The call rests on the fitted dose curve; tested in HEK293 reporter line.

test: qHTS for Inhibitors of the Functional Ribonucleoprotein Complex (vRNP) of Lassa (LASV) Arenavirus: LASV Primary Screen - GLuc reporter signal (AID 1347082); settings: LASV minigenome vRNP, Gaussia luciferase reporter; series mostly up to 57.5 µM; further: nearly all actives have a fitted effect of over 60% in size

SMILES	Potency	activity change, negative = inhibition
CCCCCN(CCCOC)C(=O)C(CCC(=O)O)NC(=O)c1ccc(Cl)c(Cl)c1 (stereo not given)	inactive	–
O=c1[nH]c(=O)n([C@H]2CCCO2)cc1F	inactive	–
CCCCCCCCCCCCCCCCO	inactive	–
CN1CCN(c2c(F)cc3c(=O)c(C(=O)O)cn4c3c2SCC4)CC1	inactive	–
Cc1cc(OI)c(C(C)C)cc1-c1cc(C(C)C)c(OI)cc1C	inactive	–
CC(O)CN(CCN(CC(C)O)CC(C)O)CC(C)O (stereo not given)	inactive	–
CC(=O)OCC[N+](C)(C)C	inactive	–
NCCCCCC(=O)O	inactive	–
NCC[C@H](O)C(=O)N[C@@H]1C[C@H](N)[C@@H](O[C@H]2O[C@H](CN)[C@@H](O)[C@H](O)[C@@H]2O)[C@H](O)[C@@H]1O[C@H]1O[C@H](CO)[C@@H](O)[C@H](N)[C@@H]1O	–	-6.8% [at 0.757 µM]
CNCC(O)c1ccc(O)c(O)c1 (stereo not given)	inactive	–
NC(=O)NC1NC(=O)NC1=O (stereo not given)	inactive	–
C[C@H]1O[C@@H](n2cc(F)c(=O)[nH]c2=O)[C@H](O)[C@@H]1O	inactive	–
CCO/C([O-])=N/c1c[n+](N2CCOCC2)no1	inactive	–
O=C(O)Cc1sc(-c2ccccc2)nc1-c1ccc(Cl)cc1	inactive	–
CCCCN(CCCC)CCCOC(=O)c1ccc(N)cc1	inactive	–
COC(=O)/C=C(/C)N	inactive	–
NCc1ccc(S(N)(=O)=O)cc1	inactive	–
Cc1cccc(C)c1NC(=O)CN1CCCCCC1	inactive	–
O=C(C1CCCCC1)N1CC(=O)N2CCCc3ccccc3C2C1 (stereo not given)	inactive	–
CCCCNC(=O)NS(=O)(=O)c1ccc(N)cc1	inactive	–
